# Assay results as given in PubChem BioAssay AID651599 (National Center for Advancing Translational Sciences (NCATS), 2012).
# Inconclusive results are not listed. A call without a number means that no potency is given here. The source made the active and inactive calls. The call rests on the fitted dose curve; in most records, active means well fitted inhibition curve with a large enough effect; inconclusive means small, poorly fitted or top-dose-only effect; inactive means no such curve, though single readings can be large or run the other way.
# Target: Tumor susceptibility gene 101 protein (Homo sapiens) (UniProt Q99816)
# Assay: qHTS Assay for Iinhibitors of HIV-1 Budding by Blocking the Interaction of PTAP/TSG101: Hit Validation in TR assay
# Conditions: Tsg101 binding domain + Texas Red-labeled PTAP peptide, fluorescence polarization, 20 min; series mostly up to 57.5 µM
# Method in brief: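 Fluorescence polarization: Tsg101 binding domain (10 uM final) with Texas Red-labelled PTAP peptide (50 nM final) in HEPES pH 7.5, 0.15 M NaCl, Tween 20, EDTA, TCEP; 20 min binding at room temperature after compound addition.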
# Chain of Tumor susceptibility gene 101 protein (Homo sapiens) (Q99816 whole entry, looked up): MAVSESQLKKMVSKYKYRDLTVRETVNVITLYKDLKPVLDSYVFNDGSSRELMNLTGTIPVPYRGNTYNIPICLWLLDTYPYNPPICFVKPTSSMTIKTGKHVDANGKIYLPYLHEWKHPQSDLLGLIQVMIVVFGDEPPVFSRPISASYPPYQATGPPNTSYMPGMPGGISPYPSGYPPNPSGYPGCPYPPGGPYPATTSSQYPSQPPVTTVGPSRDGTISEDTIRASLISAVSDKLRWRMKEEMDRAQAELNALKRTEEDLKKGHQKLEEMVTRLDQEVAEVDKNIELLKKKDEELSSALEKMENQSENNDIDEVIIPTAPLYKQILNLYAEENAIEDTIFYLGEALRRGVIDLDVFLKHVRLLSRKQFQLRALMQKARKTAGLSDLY
row,SMILES,Potency
1,CC(=O)Nc1ccc(N=Cc2c(O)ccc3ccccc23)cc1,inactive
2,COc1ccc2c(C#N)c3ccccn3c2c1,inactive
3,CC(=O)c1ccc(N2C(=O)C3C(C2=O)C(C(=O)c2ccc(Cl)cc2)N2CCCC32)cc1 (centres undefined),inactive
4,CC(C)(C)OC(=O)NC(Cc1ccccc1)C(=O)N1CCC(C(=O)NCC(=O)Nc2ccc(F)cc2)CC1 (centres undefined),inactive
5,COc1ccccc1N1C(=O)c2cccc3c(N(C)CCO)ccc(c23)C1=O,inactive
6,CCOc1ccc(NC(=O)c2ccc3c(c2)CCN3S(C)(=O)=O)cc1,inactive
7,Cc1ccc(N2C(=O)c3cccc4c(N5CCN(C)CC5)ccc(c34)C2=O)c2cccnc12,inactive
8,O=C(CN1C(=O)c2ccccc2S1(=O)=O)Nc1ncc(Cl)cc1Cl,inactive
9,CCN(CC)c1ccc2cc(S(=O)(=O)c3ccc(C)cc3)c(=O)oc2c1,inactive
10,Cn1c(=O)c(Nc2ccc(Cl)cc2)c2c3c(cccc31)C(=O)c1ccccc1-2,inactive
11,CCN(CC)C(=O)Cn1c(=O)c2ccccc2n2c(=S)sc(-c3cccc(C)c3)c12,inactive
12,Cn1c2ccc(F)cc2c2nc3ccccc3nc21,inactive
13,O=C(O)c1cc(O)c2c(c1)C(=O)c1cccc(O)c1C2=O,inactive
14,Cn1c(/C(C#N)=C/c2ccc(-c3ccc(S(N)(=O)=O)cc3)o2)nc2ccccc21,inactive
15,Nc1ccc(-c2c3ccc(=O)cc-3oc3cc(O)ccc23)c(C(=O)O)c1,inactive
16,O=C1c2ccccc2C(=O)c2c1ccc(O)c2O,inactive
17,CC(=O)N(/N=C1/C(=O)Nc2ccccc21)c1ccccc1,inactive
18,O=C(/C=C/c1ccc(Cl)cc1Cl)c1nc2ccccc2[nH]1,inactive
19,CCN1CCN(Cc2ccc(NC(=O)Nc3ccccc3OC)cc2)CC1,inactive
20,Cc1c2ccccc2nc2c(F)c(N(C)C)c(F)c(F)c12,inactive

row,SMILES,Potency
1,CCN(CC)c1ccc2cc(S(=O)(=O)c3ccc(Cl)cc3)c(=O)oc2c1,inactive
2,Cc1cc(-c2cccs2)c2c(N)c(C(=O)c3ccc4c(c3)OCO4)sc2n1,inactive
3,COc1ncnc2c1N=C1CC(C)(C)CC(N)=C1S2,inactive
4,CCc1cc(C(=O)Nc2ccc(OC)nc2)sc1C,inactive
5,OCCN(CCO)c1nc(N2CCCCC2)c2nc(N(CCO)CCO)nc(N3CCCCC3)c2n1,inactive
6,N#Cc1cccc(NC(=O)CSc2ccc3c4c(cccc24)C(=O)c2ccccc2-3)c1,inactive
7,CN(C)CCCN1C(=O)c2cccc3c(Br)ccc(c23)C1=O,inactive
8,O=C(NCc1ccccc1Br)c1cccc2c1C(=O)c1ccc(N3CCC(Cc4ccccc4)CC3)cc1S2(=O)=O,inactive
9,O=C1/C(=N\S(=O)(=O)c2cccs2)C([n+]2ccccc2)=C([O-])c2ccccc21,inactive
10,Oc1[nH]c2ccc(Br)cc2c1N=Nc1ccc(F)cc1,inactive
11,COc1cccc(C(=O)c2sc3nc(-c4ccccc4)cc(C(F)(F)F)c3c2N)c1,inactive
12,CN1CC=C2C(C#N)=C(N)C(C#N)(C#N)C(Cc3ccccc3)C2C1 (centres undefined),inactive
13,Cc1cc(/C=C2\SC(=S)N(Cc3ccco3)C2=O)c(C)n1-c1cccnc1,inactive
14,O=C(Nc1ccccc1F)C(=Cc1sc(N2CCOCC2)nc1-c1ccccc1)C(=O)Nc1ccccc1F,inactive
15,Cc1ccc(/C=C/C(=O)Nc2ccc(S(=O)(=O)Nc3onc(C)c3C)cc2)cc1,inactive
16,CCn1c(C)cc(C=C2C(=O)c3ccccc3C2=O)c1C,inactive
17,CCCNc1c(F)c(F)c2c(C)c3ccccc3nc2c1F,inactive
18,Cc1cc(Br)ccc1NC(=O)c1sc2nc3n(c(=O)c2c1C)CCCC3,inactive
19,Cc1c(C(=O)Nc2cccc(C(F)(F)F)c2)sc2nc3n(c(=O)c12)CCCC3,inactive
